Results on 14 compounds are retold here after PubChem BioAssay.

SMILES strings stand for the structures. The source made the active and inactive calls.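 The calls were made as follows, unless noted: active = visually confirmed hit in the image check and inhibition above 20%; inconclusive = visually confirmed hit but inhibition not above 20%; inactive = no visual hit in the image check.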

The nature of experiment [1]: inhibitors of TNFa-induced NFkB p65 translocation, primary screen, imaging, HUVEC, MLSMR starter and 10KST1 sets (AID 438;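 active = inhibition above 20% together with a positive visual image hit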;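 also: compound added about 3h40 before a 20 min TNFalpha stimulation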;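 as to inhibition: signal is the nuclear over cytoplasmic p65 intensity ratio per well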). The following applies: HUVEC TNFa-induced p65 nuclear translocation; cell count: measured here: nuclei count (cytotoxicity indicator), at 2.08 µM; inhibition: at 2 µM, stronger effect = higher value, 0% TNFa-plus-vehicle, 100% no-TNFa wells.
Experiment [2] is described as follows: inhibitors of mutant huntingtin aggregation, primary screen, imaging, exon1htt(103Q)mCFP cells, high-content imaging (AID 483;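 active = visual image review flags a hit and inhibition of aggregation exceeds 20%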;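 also: compound exposure lasted 3 days before fixation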;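 as to nuclei count: percent of the per-plate median nuclei count of sample wells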). The following applies: exon1htt(103Q)mCFP cell line, aggregate imaging, at 2 µM; inhibition of aggregation: stronger effect = higher value; nuclei count: measured here: cell count, toxicity.
Experiment [3] is described as follows: inhibitors of E-selectin induction by TNFa, primary screen, imaging, HUVEC, immunofluorescence, MLSMR starter and 10KST1 sets (AID 487).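 As to inhibition: signal is fraction of cell area covered by stained E-selectin grains.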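 As to nuclei count: 100% = median nuclei count of all wells on the same plate.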 The following applies: HUVEC TNFalpha-induced E-selectin immunofluorescence imaging, at 2 µM; inhibition: stronger effect = higher value; nuclei count: measured here: cell number, toxicity.
For experiment [4], the target named is Voltage-gated potassium channel subunit beta-2 (Rattus norvegicus) (UniProt P62483). Nature of the experiment: KvBeta enzyme negative modulators, primary screen, biochemical, NADPH fluorescence (AID 622;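 active = fluorescence slope higher than the sample average by over 3 SD, cut at about -0.22 in these data, passing the limit was not always enough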;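 also: slope of raw intensity against log time taken from 70 to 1610 s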). As to conditions: recombinant KvBeta, 4-cyanobenzaldehyde reduction, at 10 µM, stronger effect = higher value.
Voltage-gated potassium channel subunit beta-2 (Rattus norvegicus), sequence (P62483 whole entry, looked up): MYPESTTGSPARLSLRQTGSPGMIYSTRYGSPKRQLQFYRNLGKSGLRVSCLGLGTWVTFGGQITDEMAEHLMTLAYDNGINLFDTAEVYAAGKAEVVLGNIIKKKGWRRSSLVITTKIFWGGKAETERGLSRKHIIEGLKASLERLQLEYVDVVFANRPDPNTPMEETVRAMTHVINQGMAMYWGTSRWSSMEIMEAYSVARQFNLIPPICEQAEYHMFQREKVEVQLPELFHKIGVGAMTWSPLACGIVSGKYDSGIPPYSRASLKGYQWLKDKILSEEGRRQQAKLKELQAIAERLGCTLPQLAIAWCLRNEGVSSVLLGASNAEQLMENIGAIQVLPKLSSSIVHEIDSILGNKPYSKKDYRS
Experiment [5] shares this target. Description: KvBeta positive modulators, primary screen, biochemical, NADPH fluorescence (AID 623;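 active = NADPH fluorescence slope more negative than the mean of all samples by about 3 SD, 99.7% confidence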;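 also: fluorescence intensity change per second fitted from 20 to 320 s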). As to conditions: Recombinant KvBeta, NADPH fluorescence decrease slope, 10 min; at 10 µM; stronger effect = lower value.
Experiment [6] concerns the target Alpha-2C adrenergic receptor (Homo sapiens) (UniProt P18825). Description: modulators of alpha2C/GIRK thallium flux, primary screen, cell-based, HEK293 alpha2C/GIRK1/2 (AID 624;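 active = fluorescence slope after compound addition differing from the mean of all screened samples at 99.7% confidence, in either direction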;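 also: slope of fluorescence ratio to pre-addition baseline per second over 15 to 24 s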). The following applies: thallium flux BTC fluorescence, at 10 µM, actives lie on both sides.
Experiment [7] can be described thus: inhibitors of Sendai virus-induced IRF3 signaling, primary screen, TLR/RLR signaling modifier project, cell-based, Sendai virus stimulus, luciferase, 10K MLSCN set (AID 602276;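 active = inhibition at or above 50% at 10 µM; inactive = inhibition below 50%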;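 also: firefly luciferase from ISG56 promoter only with Renilla not read in this screen; 0% = Sendai virus plus DMSO and 100% = medium plus DMSO without virus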). The following applies: HEK293 RL24 IRF3 luciferase reporter, at 10 µM, stronger effect = higher value. (In general: Reporter assays use an easily measured gene product as a stand-in for the process of interest.)

Experiment [8] is described as follows: inhibitors of poly I:C-induced TLR3 signaling, primary screen, cell-based, poly I:C stimulus, luciferase, 10K MLSCN set (AID 602277;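 active = inhibition of the reporter signal at or above 50%; inactive = inhibition below 50%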). As to conditions: HEK293-TLR3 RL24 IRF3 luciferase reporter, at 10 µM, stronger effect = higher value.

Alpha-2C adrenergic receptor (Homo sapiens), sequence (P18825 whole entry, looked up): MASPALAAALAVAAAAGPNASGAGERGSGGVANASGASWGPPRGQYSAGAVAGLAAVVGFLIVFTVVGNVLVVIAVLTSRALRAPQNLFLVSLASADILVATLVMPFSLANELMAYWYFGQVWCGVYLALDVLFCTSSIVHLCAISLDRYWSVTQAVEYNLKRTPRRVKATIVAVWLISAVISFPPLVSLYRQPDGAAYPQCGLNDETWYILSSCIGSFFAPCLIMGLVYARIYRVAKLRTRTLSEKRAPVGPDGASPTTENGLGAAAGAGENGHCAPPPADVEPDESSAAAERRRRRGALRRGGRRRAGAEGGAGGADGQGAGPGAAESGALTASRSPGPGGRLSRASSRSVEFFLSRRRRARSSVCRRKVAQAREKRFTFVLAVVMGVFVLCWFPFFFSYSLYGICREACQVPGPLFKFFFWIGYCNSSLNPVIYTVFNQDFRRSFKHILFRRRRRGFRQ

For the compound `Cn1c(N2CCC(C(N)=O)CC2)nc2c1c(=O)n(Cc1ccc(Br)cc1)c(=O)n2C`, the cell count in experiment [1] came to 537. In addition, the inhibition (as a rule, the relative decrease from the control value, in per cent) in experiment [1] was -2.7% (inactive); in experiment [3] it was 24.2% (inactive); in experiment [7], 6.03% (inactive); in experiment [8], 1.39% (inactive). Moreover, the inhibition of aggregation in experiment [2] was 4.3% (inactive). The values for the nuclei count in experiment [2] and in experiment [3] were 97.3% and 95.1%, respectively. For the same compound, in experiment [4], the fluorescence slope is -0.571 (inactive). Further, in experiment [5], the NADPH fluorescence slope was -2.3e-05 (inactive). For the same compound, in experiment [6], the slope is 0.00671 (inactive).
Take `COc1ccc2[nH]c(=O)c(CN(CCO)S(=O)(=O)c3ccc4c(c3)OCCO4)cc2c1`: the cell count in experiment [1] was found to be 539. The inhibition in experiment [1] is -7.5% (inactive); in experiment [3], 24.9% (inactive); in experiment [7], 9.42% (inactive); in experiment [8], 11.8% (inactive). Besides, the inhibition of aggregation in experiment [2] was 7.9% (inactive). For the same compound, the nuclei count in experiment [2] turned out to be 105%; in experiment [3] it was 98.9%. In addition, the fluorescence slope in experiment [4] is -0.555 (inactive). Besides, the NADPH fluorescence slope in experiment [5] is -5.3e-05 (inactive). Further, in experiment [6], the slope was 0.00253 (inactive).
For the compound `CCOc1ccccc1C1CC(=O)Nc2cc3c(cc21)OCO3` (centres undefined), the cell count in experiment [1] was 266. Besides, the inhibition in experiment [1] is 14.4% (inactive); in experiment [3] it was -9.8% (inactive); in experiment [7] it was 3.25% (inactive); in experiment [8], 40.2% (inactive). Further, the inhibition of aggregation in experiment [2] was -18.8% (inactive). Moreover, the nuclei count in experiment [2] was found to be 86.9%; in experiment [3], 98.7%. In addition, the fluorescence slope in experiment [4] is -0.38 (inactive). Also, the NADPH fluorescence slope in experiment [5] is -4.6e-05 (inactive). Also, in experiment [6], the slope is 0.00457 (inactive).
As to `O=C(Cn1nc(Cc2cccnc2)c2ccccc2c1=O)Nc1ccc2c(c1)OCO2`, the cell count in experiment [1] worked out at 576. Besides, the inhibition in experiment [1] was 3% (inactive); in experiment [3], -9.3% (inactive); in experiment [7], 10.9% (inactive); in experiment [8] it was 18.1% (inactive). Also, in experiment [2], the inhibition of aggregation is 22.2% (inactive). For the same compound, the nuclei count was 109% in experiment [2] and 98.3% in experiment [3]. Also, in experiment [4], the fluorescence slope was -0.55 (inactive). Moreover, the NADPH fluorescence slope in experiment [5] was -3.9e-05 (inactive). The slope in experiment [6] was 0.00644 (inactive).
As to `COc1cc(C2C(C#N)=C(C)NC3=C2C(=O)CC(C)(C)C3)ccc1O` (centres undefined), the cell count in experiment [1] came to 422. The inhibition in experiment [1] is -1.9% (inactive); in experiment [3], -15.6% (inactive); in experiment [7], 8.2% (inactive); in experiment [8], 16.9% (inactive). Moreover, the inhibition of aggregation in experiment [2] is 1% (inactive). Moreover, the nuclei count in experiment [2] and in experiment [3] was 103% each time. In experiment [4], the fluorescence slope is -0.453 (inactive). In addition, the NADPH fluorescence slope in experiment [5] was -2e-05 (inactive). Also, the slope in experiment [6] is 0.00555 (inactive).
As to `CCCc1cc(C(=O)Nc2sc(C)c(C)c2C(=O)OCC)no1`, the cell count in experiment [1] worked out at 856. The inhibition in experiment [1] was 2.3% (inactive); in experiment [3], -79.7% (inactive); in experiment [7], 8.68% (inactive); in experiment [8], 31.8% (inactive). Moreover, the inhibition of aggregation in experiment [2] was 2.1% (inactive). Moreover, the results for the nuclei count in experiment [2] and in experiment [3] were 126% and 114%, respectively. Moreover, the fluorescence slope in experiment [4] is -0.229 (inactive). The NADPH fluorescence slope in experiment [5] was -5.5e-06 (inactive). In addition, the slope in experiment [6] is 0.00716 (inactive).
Consider `COc1ccc(CC(=O)N2CCOCC2)cc1OC`, for which the cell count in experiment [1] was found to be 383. Moreover, the inhibition in experiment [1] is -0.8% (inactive); in experiment [3] it was -53.3% (inactive); in experiment [7] it was 15.7% (inactive); in experiment [8], 26.1% (inactive). Moreover, in experiment [2], the inhibition of aggregation was 4.3% (inactive). For the same compound, the nuclei count worked out at 106% in experiment [2] and 111% in experiment [3]. Besides, in experiment [4], the fluorescence slope is -0.428 (inactive). The NADPH fluorescence slope in experiment [5] is -5.5e-05 (inactive). The slope in experiment [6] was 0.00535 (inactive).
As for `O=C(NCc1ccccc1)N[C@@H](Cc1ccccc1)C(=O)O`, the cell count in experiment [1] was 666. The inhibition in experiment [1] was 6.9% (inactive); in experiment [3], 4.5% (inactive); in experiment [7], 10.6% (inactive); in experiment [8], 33.8% (inactive). Moreover, the inhibition of aggregation in experiment [2] is -0.3% (inactive). Besides, the figures for the nuclei count in experiment [2] and in experiment [3] were 116% and 111%, respectively. The fluorescence slope in experiment [4] is -0.43 (inactive). The NADPH fluorescence slope in experiment [5] is -4.1e-05 (inactive). For the same compound, in experiment [6], the slope was 0.00384 (inactive).
`CCOC(=O)N1CCN(Cc2nc3c(c(=O)n(C)c(=O)n3C)n2Cc2ccc(F)cc2)CC1`: the cell count in experiment [1] worked out at 697. Further, the inhibition in experiment [1] was 0.3% (inactive); in experiment [3], -23.4% (inactive); in experiment [7], 16.7% (inactive); in experiment [8], 39.9% (inactive). In addition, the inhibition of aggregation in experiment [2] was -1.6% (inactive). Moreover, the nuclei count worked out at 91.7% in experiment [2] and 123% in experiment [3]. The fluorescence slope in experiment [4] is -0.557 (inactive). Further, the NADPH fluorescence slope in experiment [5] was -3.3e-05 (inactive). Besides, in experiment [6], the slope was 0.00745 (inactive).
With `Cn1c(SCc2ccccc2)nnc1C1CCCNC1` (centres undefined), in experiment [1], the cell count came out at 784. Further, the inhibition in experiment [1] is -2.3% (inactive); in experiment [3] it was 10.3% (inactive); in experiment [7] it was 10.3% (inactive); in experiment [8], 15.2% (inactive). Further, in experiment [2], the inhibition of aggregation was 0.6% (inactive). In addition, the nuclei count in experiment [2] was determined as 100%; in experiment [3] it was 125%. For the same compound, in experiment [4], the fluorescence slope was -0.327 (inactive). Also, the NADPH fluorescence slope in experiment [5] was 1.3e-05 (inactive). The slope in experiment [6] is 0.00512 (inactive).
As to `Cc1cc(NC(=O)CSc2nccn2-c2ccc(Cl)cc2)no1`, in experiment [1], the cell count stood at 505. Also, the inhibition is 4.2% (inactive) in experiment [1], -65.5% (inactive) in experiment [3], -5.68% (inactive) in experiment [7] and -15.6% (inactive) in experiment [8]. Moreover, the inhibition of aggregation in experiment [2] is -6.1% (inactive). Besides, the nuclei count in experiment [2] came out at 106%; in experiment [3], 120%. For the same compound, the fluorescence slope in experiment [4] is -0.554 (inactive). Moreover, in experiment [5], the NADPH fluorescence slope is -8.5e-06 (inactive). Besides, the slope in experiment [6] was 0.00588 (inactive).
`O=C(c1cccc(C(=O)N2CCN(c3ccc(F)cc3)CC2)c1)N1CCN(c2ccc(F)cc2)CC1`: the cell count in experiment [1] worked out at 692. For the same compound, the inhibition in experiment [1] was 1.5% (inactive); in experiment [3], -6.5% (inactive); in experiment [7], -6.05% (inactive); in experiment [8], -5.26% (inactive). Further, the inhibition of aggregation in experiment [2] is -21.7% (inactive). For the same compound, the nuclei count was determined as 68.1% in experiment [2] and 92.8% in experiment [3]. Besides, the fluorescence slope in experiment [4] is -0.438 (inactive). In addition, in experiment [5], the NADPH fluorescence slope was -9.2e-05 (inactive). For the same compound, the slope in experiment [6] was 0.006 (inactive).
For the compound `CCOC(=O)N1CCN(Cc2cc(=O)oc3ccc4ccccc4c23)CC1`, in experiment [1], the cell count was 472. Further, the inhibition is 16.9% (inactive) in experiment [1], -64% (inactive) in experiment [3], 16.9% (inactive) in experiment [7] and 21.7% (inactive) in experiment [8]. In experiment [2], the inhibition of aggregation was 11.2% (inactive). Also, the nuclei count is 93.3% in experiment [2] and 113% in experiment [3]. In experiment [4], the fluorescence slope was -0.408 (inactive). Also, in experiment [5], the NADPH fluorescence slope was 8.3e-06 (inactive). The slope in experiment [6] was 0.0055 (inactive).
Take `COc1ccc(/C=N/O)cc1COc1ccc(NC(C)=O)cc1`: the cell count in experiment [1] came out at 667. The inhibition in experiment [1] is 9.6% (inactive); in experiment [3] it was -30.3% (inactive); in experiment [7] it was 6.34% (inactive); in experiment [8], 10.2% (inactive). In addition, the inhibition of aggregation in experiment [2] was -10.6% (inactive). The nuclei count in experiment [2] is 113%; in experiment [3], 64.4%. In addition, the fluorescence slope in experiment [4] was -0.589 (inactive). Further, in experiment [5], the NADPH fluorescence slope was -1.6e-05 (inactive). Further, the slope in experiment [6] was 0.00667 (inactive).
